Hits are enriched below; roughly 17% of the tested compounds scored in any of these assays.
TDP1 inh: blocks human tyrosyl-DNA phosphodiesterase 1; Q9NUW8; recombinant TDP1, AlphaScreen DNA substrate cleavage; Potency, µM (doses to about 130 µM), most hits filed as inhibitors; AID 485290; actives 0.28% (n = 350,000); also: nearly all actives have a fitted effect of over 40% in size
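Recombinant human Tdp1 (E. coli-expressed, 1 nM final) preincubated with compounds 15 min at room temperature, then 5'-biotin/3'-phosphotyrosine-FITC DNA substrate (15 nM final) added for 5 min. AlphaScreen beads (10 ug/ml final) added 10 min; cleavage lowers signal.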
TDP1 cell noCPT: qHTS for Inhibitors of human tyrosyl-DNA phosphodiesterase 1 (TDP1): qHTS in cells in absence of CPT; actives 15% (n = 420,000); Potency, µM (titrated, usually from 46.2 µM), actives largely listed as inhibitors; DT40 Tdp1-/- hTDP1 cells, no CPT, ATP luminescence, 48 h; also: nearly all actives have a fitted effect of over 55% in size
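Growth of hTDP1-complemented DT40 Tdp1-knockout cells is measured by ATP luminescence after at least 48 hr compound exposure at 37 °C, with DMSO substituting for the 20 nM CPT used in the parallel screen.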
TDP1 cell CPT: DT40-hTDP1 cell growth loss with CPT. chicken DT40 Tdp1-/-;hTDP1 cells + 20 nM CPT, ATP luminescence, 48 h. Potency, µM (highest dose often 46.2 µM), actives largely listed as inhibitors. actives 12% (n = 420,000). AID 686979; also: nearly all actives have a fitted effect of over 55% in size
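Chicken DT40 Tdp1-/- cells complemented with human TDP1, 400 cells/well, exposed to compounds plus 20 nM camptothecin for at least 48 h at 37 C; viability read as ATP content by CellTiter-Glo luminescence.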
ClpP mod: qHTS Assay for Activators of ClpP. purified B. subtilis ClpP, FRET peptide cleavage, 20 min. Potency, µM (top dose mostly 57.5 µM). actives 1.9% (n = 340,000); active = well fitted falling curve with a large enough effect; inconclusive = small, poorly fitted or top-dose-only effect; inactive = no such curve, though single readings can be large or run the other way; also: the source files actives as falling curves though it sought activators and does not explain the sign; nearly all actives have a fitted effect of over 65% in size
Target sequence (P80244 whole entry, looked up): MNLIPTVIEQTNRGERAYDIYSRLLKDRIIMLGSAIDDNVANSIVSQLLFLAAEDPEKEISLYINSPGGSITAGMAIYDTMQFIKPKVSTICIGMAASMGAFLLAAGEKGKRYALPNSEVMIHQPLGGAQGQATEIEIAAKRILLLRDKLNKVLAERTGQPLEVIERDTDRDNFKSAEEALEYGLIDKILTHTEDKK
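ClpP 10 microg/mL final, pH 8 Tris/KCl buffer with BSA, glycerol, Tween-20; compound pinned in; FRET-FV substrate; RT 20 min; Ex320/Em430; ΔFRET vs ADEP 5.8 microM, DMSO, no enzyme.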
A number is an active result; . = inactive; ? = inconclusive; / = no result given; ! = a repeat was not active; [ ] = another dose, or the depositor's remark. Unless noted, calls follow the shape of the dose curve; as a rule, active = well fitted curve in the direction sought with a large enough effect; inconclusive = small, poorly fitted or top-dose-only effect, or another doubt; inactive = no such curve, though single readings can be large; an effect the other way counts as inactive or inconclusive.

SMILES | TDP1 inh | TDP1 cell noCPT | TDP1 cell CPT | ClpP mod
CN(C)C(=O)[C@@H]1C[C@@H](Sc2nc3ccccc3[nH]2)CN1Cc1ccnc2ccccc12 | / | 15µM | 16µM | /
O=C(CSCc1ccc(F)cc1)N1CCN(c2ccc(Cl)cc2)CC1 | . | 21µM | 16µM | .
COc1ccc(CCN2CCCC(CN(C)Cc3cc(Cl)c(O)c(OC)c3)C2)cc1 (configuration not stated) | / | ? | . | .
CCOc1ccc(CNS(=O)(=O)c2cc(-c3cc(C)no3)ccc2OC)cc1OC | . | . | . | .
CC(C)(C)[C@H]1COC(=O)[C@@H](Cc2ccc(F)cc2)CC/C=C/C[C@@H](CC(=O)N[C@@H](CO)Cc2ccccc2)C(=O)N1 | . | 16.4µM | . | .
COc1ccc2[nH]c(=O)c(-c3nnn(-c4ccccc4)n3)cc2c1 | . | ? | ? | .
COc1cc(OC)cc(C(=O)Nc2cccc(-c3ccc4nncn4n3)c2)c1 | . | / | / | /
COC(=O)c1ccc(C(NC(=O)OCc2ccccc2)/C(=C/[C@@H](C)C(=O)N(C)Cc2ccccc2)c2cccnc2)cc1 (some centres not stated) | . | / | / | /
O=C(CNc1cccc2ccccc12)N/N=C/C(Br)=C/c1ccccc1 | . | 10µM | 12µM | .
COCCNC(=O)c1cc(-c2ccc(-c3ccccc3)cc2)nc2ccccc12 | . | 5.2µM | 12µM | .
c1ccc(-c2c[nH]c3[n+]2CCCCC3)cc1 | . | 9.2µM | . | .
CC1CCN(C(=O)C(=O)Nc2sc3c(c2C(N)=O)CC(C)(C)OC3)CC1 | . | . | . | .
O=C1COc2ccc(S(=O)(=O)N3CCN(c4cccc(Cl)c4)CC3)cc2N1 | . | . | . | .
COCCCNC(=O)[C@@H](Cc1ccccc1)NC(=O)CC[C@H]1O[C@@H](n2ccc(=O)[nH]c2=O)[C@H](O)[C@@H]1O | / | . | . | .
CC(C)(C)n1nnnc1C(c1cc2ccccc2o1)N(CCC#N)Cc1ccccc1 (configuration not stated) | / | ? | ? | .
CCN(C(=O)CSc1nnc(C)n1-c1ccccc1)C1CCS(=O)(=O)C1 (configuration not stated) | . | . | . | /
Cc1cc(=O)[nH]c(N/N=C/c2ccccc2Cl)n1 | / | ? | . | .
CCc1ccccc1NC(=O)CN(c1ccc(OC)cc1OC)S(=O)(=O)c1ccccc1 | / | ? | 20.6µM | .
O=C(CCN1Cc2ccccc2C1)c1ccc2c(c1)OCCO2 | . | 5.2µM | 3.7µM | .
COc1ccc2nc3n(c(=O)c2c1)-c1cc2ccccc2cc1C(=O)NC3Cc1ccc(O)cc1 (configuration not stated) | / | 18µM | ? | .
COc1cc(-c2cc3nc(NCCOc4ccccc4)ccn3n2)cc(OC)c1OC | / | 2.3µM | 2.6µM | .
N#C/C(=C\c1cccc(F)c1)c1nc(-c2cc3ccccc3oc2=O)cs1 | .[12.3 µM] | . | . | .
CCCCN1CCc2c1nc1ccc(Br)cc1c2N | . | 23µM | ? | ?
CCN(CC)S(=O)(=O)c1ccc2[nH]c(=O)cc(C(=O)Nc3ccc(C)c(S(=O)(=O)N(CC)CC)c3)c2c1 | . | 23µM | ? | .
CC1(Cc2ccccc2OC(F)(F)F)C(=O)Nc2cc(-c3ccccc3Cl)ccc21 (configuration not stated) | / | ? | ? | .
SMILES | TDP1 inh | TDP1 cell noCPT | TDP1 cell CPT | ClpP mod
CCn1c(CNC(=O)c2cccnc2)cc2ccccc21 | . | ? | . | .
CC(C)c1ccccc1-n1c(SCc2cc(=O)oc3ccc4ccccc4c23)nnc1-c1cccnc1 | . | 15µM | ? | ?
CCn1cc([N+](=O)[O-])c(C(=O)N2CCCc3ccccc32)n1 | . | . | . | .
CCN(CC)c1ccc(C=C(c2nnnn2-c2ccccc2)c2nnnn2-c2ccccc2)cc1 | . | 10µM | ? | 28µM
Cc1cc(C2=NNC(=NCCc3ccccc3)SC2)c(C)n1CC1CCCO1 (configuration not stated) | . | ? | 16.4µM | /
N#Cc1ccc(OCC(=O)OCC(=O)Nc2sccc2C(N)=O)cc1 | . | . | . | .
CC1(C)NC(=O)N(CCOCCOc2c(Cl)cc(Cl)cc2Cl)C1=O | . | ? | ? | .
Cc1c(C(=O)N2CCOCC2)sc2ncnc(N3CCc4ccccc4C3)c12 | . | 12µM | 12µM | .
O=C(Nc1c(C(=O)N2CCN(c3ccccc3F)CC2)oc2ccccc12)c1cccc(F)c1 | . | ? | ? | .
CC1CC(C)CN(CCC(=O)Nc2ccc(Br)cc2)C1 (configuration not stated) | / | ? | ? | .
COc1ccc(C2CC(c3cccs3)=NN2S(C)(=O)=O)cc1 (configuration not stated) | . | . | . | /
COc1ccc(NC(=O)CSc2ccc(-c3ccccn3)nn2)cc1OC | . | 16.4µM | 23.1µM | .
O=C(O)c1ccc(CCN2CCN(CC=Cc3ccc(Cl)cc3)CC2)cc1 | . | / | / | /
O=C(CSCC(=O)Nc1nc(-c2ccc3c(c2)OCO3)cs1)Nc1nccs1 | / | 26µM | 12µM | .
CCc1ccc(OC)c(S(=O)(=O)Nc2ccc(Cc3ccncc3)cc2)c1 | . | 8.2µM | 7.3µM | /
CN[C@H]1C[C@H]2c3[nH]c4ccc(-c5cccc(C)c5)cc4c3CCN2C[C@H]1[C@H](C)O | / | 12µM | 7.3µM | .
CN(C)c1ccc(/C=C/c2ccnc3ccccc23)cc1[N+](=O)[O-] | / | . | . | .
CCc1oc(C(=O)O)cc1COC | 56µM | . | . | .
NS(=O)(=O)c1ccc(NC(=O)c2ccc(CNS(=O)(=O)c3cc(C(F)(F)F)ccc3Cl)cc2)cc1 | / | ? | . | .
COc1ccc(S(=O)(=O)N2CCCCC2)cc1NC(=O)c1ccc(OC)c(OC)c1 | . | . | . | .
Cc1[nH][nH]c(=O)c1C(c1c(C)[nH][nH]c1=O)c1cn(Cc2ccc(Cl)c(Cl)c2)c2ccccc12 | . | 2.1µM | 2.1µM | .
CC(C)Cn1c(N)c(C(=O)COC(=O)c2ccc(Br)cc2)c(=O)n(C)c1=O | . | 23µM | ? | .
CCCN1CCN(CCCNC(=O)c2ccc3c(=O)n(CCc4ccccc4)c(=O)[nH]c3c2)CC1 | . | ? | ? | /
CN(CC(=O)Nc1ccc(OC(F)(F)F)cc1)C(=O)/C=C/c1ccco1 | / | 23.1µM | ? | .
N#C/C(=C1/C(=O)Nc2ccc(Br)cc21)c1ccccn1 | . | ? | ? | .
SMILES | TDP1 inh | TDP1 cell noCPT | TDP1 cell CPT | ClpP mod
CCn1cc(C(=O)NCCCN(C)c2ccccc2)c(=O)c2cc(S(=O)(=O)N(C)C)ccc21 | . | ? | 16µM | .
CCCNC(=O)C1(C)CCCN(Cc2ccc(Oc3ccccc3)cc2)C1 (configuration not stated) | / | 18µM | 21µM | .
Cc1ccc(-c2nc(CS(=O)(=O)CC(=O)N3CCc4ccccc4C3)c(C)o2)cc1 | . | 21µM | 18µM | .
COc1ccc(OC)c(/C=N/NC(=O)CCc2c(C)n[nH]c2C)c1 | . | . | . | .
Cc1ccc(NC(=O)Cn2ccn(Cc3ccc(Cl)cc3)c(=O)c2=O)cc1C | . | . | . | .
COc1ccc2cc3cc(C(=O)N4CCCCC4C)oc3nc2c1 (configuration not stated) | . | ? | 16µM | ?
O=C(CSc1nc2c([nH]c3ccccc32)c(=O)n1-c1ccc(F)cc1)Nc1ccc2c(c1)OCO2 | . | ? | ? | ?
COc1cccc([C@@H]2Oc3ccc(OC)cc3C(=O)[C@H]2OC(=O)NCCOc2ccccc2)c1 | . | / | / | /

Screens as filed in PubChem.
